Measurements reported in PubChem BioAssay (EPA / NIEHS).
Several values for one entry are separate records, joined by “and”; a condition that tells them apart may be missing. Identical values can stand only once. Results filed as inconclusive are left out. More than one record can exist for a structure, and the calls need not agree. Activity calls are given as the source filed them. Rule for the calls: active = hit-call score of the fitted dose curve at least 0.9, where 1 is the maximum; inconclusive = response in the unintended direction; inactive = score below 0.9.

target: Cellular tumor antigen p53 (Homo sapiens) (UniProt P04637); assay: TOX21_p53_BLA_p3_ratio: Tox21 HCT-116 p53 Agonism Beta-lactamase Assay, Ratio, Phase 3 (AID 2283596)
Sequence (P04637 whole entry, looked up, the tested form may be a part): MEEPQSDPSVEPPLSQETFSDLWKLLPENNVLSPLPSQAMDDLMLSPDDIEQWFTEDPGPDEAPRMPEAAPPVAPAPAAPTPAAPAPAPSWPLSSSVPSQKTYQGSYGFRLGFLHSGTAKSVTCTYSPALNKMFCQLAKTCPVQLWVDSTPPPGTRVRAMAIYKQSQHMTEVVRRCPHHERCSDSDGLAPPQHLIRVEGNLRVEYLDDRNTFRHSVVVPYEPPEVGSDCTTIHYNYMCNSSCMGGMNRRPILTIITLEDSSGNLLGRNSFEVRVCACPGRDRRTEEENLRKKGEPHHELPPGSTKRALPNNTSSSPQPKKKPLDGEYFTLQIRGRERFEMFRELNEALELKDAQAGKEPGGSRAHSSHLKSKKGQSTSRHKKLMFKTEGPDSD
Excerpt: TOX21_p53_BLA_p3 is a cell-based, single-readout assay that uses HCT116, a human intestinal cell line, […] in a 1536-well plate.TOX21_p53_BLA_p3_ratio is an assay readout measuring reporter gene via receptor activity and designed using inducible reporter (beta lactamase induction) detected with GAL4 b-lactamase reporter gene. The signal is derived from the ratio of cleaved (ch2) to uncleaved (ch1) reporter gene substrate used as the measure of target activity.Data from the assay component TOX21_p53_BLA_p3_ratio was analyzed into 1 assay endpoint. This assay endpoint, TOX21_p53_BLA_p3_ratio, was analyzed in the positive analysis fitting direction relative to DMSO as the negative control and baseline of activity. Using a type of inducible reporter, gain-of-signal activity can be used to understand changes in the reporter gene as they relate to the gene TP53. Furthermore, this assay endpoint can be referred to as a primary readout, because this assay has produced multiple assay endpoints where this ratio serves a reporter gene function to understand target activity. To generalize the intended target to other relatable targets, this assay endpoint is annotated to the DNA binding intended target family, where the subfamily is tumor suppressor.
Thawing Method: Place 14 mL of pre-warmed thaw medium into a 15 mL of conical tub. Remove the vial of cells to be thawed from liquid nitrogen and thaw rapidly by placing at 37C in a water bath with gentle agitation for 1-2 minutes. Decontaminate the vial by wiping with 70% ethanol before opening in a biological safety cabinet. Transfer the vial contents drop-wise into 14 mL of thaw medium in a sterile 15-mL conical tub. Centrifuge cells at 900 rpm for 4 minutes and resuspend in thaw medium. Transfer contents to the T75 tissue culture flask containing Thaw Medium and place flask in a humidified 37C/5% CO2 incubator. Switch to growth medium at first passage.Propagation Method: Aspirate medium, rinse once in DPBS, add 0.25% Trypsin/EDTA and swirl to coat the cell evenly. Add an equal volume of Growth Medium to inactivate Trypsin after 2-3 minutes incubation at 37C. Centrifuge cells at 900 rpm for 4 minutes and resuspend in growth medium. Cell should be passage or fed at least twice a week.Assay Protocol: Harvest cells from culture in growth medium and resuspend in assay medium. 2.2 Dispense 4000 cells/5 uL/well into 1536-well black/clear bottom plates using a Multidrop dispenser. After the cells were incubated at 37C for 5 hours, 23 nL of compounds dissolved in DMSO were transferred to the assay plate by a PinTool resulting in a 217-fold dilution. Incubate the plates for 16 hours at 37C, 5% CO2. Add 1 uL of 6X LiveBLAzer FRET B/G (CCF4-AM) Substrate Mixture to each well using a BioRAPTR dispenser and incubate the plates at room temperature for 2 hours. Measure fluorescence intensity at 460 and 530 nm emission and 405 nm excitation by an Envision detector. Data is expressed as the ratio of 460nm/530nm emissions. Add 4 uL of Cell-titer Glo to each well using BioRAPTR and incubate the plates at room temperature for 2 hours. Measure fluorescence intensity by a VewLux plate reader.

SMILES | outcome | AC50
CC(C)NC(C)C | inactive | 
C#C[C@]1(OC(=O)CCCCCC)CC[C@H]2[C@@H]3CCC4=CC(=O)CC[C@@H]4[C@H]3CC[C@@]21C | inactive | 
Cc1ccccc1CCl | inactive | 
CC(C)(Cl)[N+](=O)[O-] | inactive | 
Oc1cccc[c]1[Hg][Cl] |  | 18.6 µM (active)
c1ccc(C2(N3CCCC3)CCCCC2)cc1 |  | 43.9 µM (active)
COc1ccc(OC)c([C@@H](O)[C@H](C)N)c1 | inactive | 
NC1(c2ccccc2)CCCCC1 | inactive | 
S=C=Nc1ccccc1 | inactive | 
CC(C)CCC(=O)O[C@H]1CC[C@H]2[C@@H]3CCC4=CC(=O)CC[C@]4(C)[C@H]3CC[C@]12C | inactive | 
CNC(C)[C@@H]1CC[C@@H](N)[C@@H](O[C@H]2[C@H](O)[C@@H](O[C@H]3OC[C@](C)(O)[C@H](NC)[C@H]3O)[C@H](N)C[C@@H]2N)O1 (stereo not given in full) (tested in a mixture with another compound) | inactive | 
COC1=CC(=O)O[C@@H](/C=C/c2ccc3c(c2)OCO3)C1 | inactive | 
ClC(Cl)(Cl)Cl | inactive | 
CCCCC(=O)Cl | inactive | 
O=C(O)/C=C\C(=O)O | inactive | 
CC(=O)c1cc2c(cc1C)C(C)(C)C(C)CC2(C)C (stereo not given) | inactive | 
O=c1[nH]c2ccccc2n1CCCN1CCC(n2c(=O)[nH]c3cc(Cl)ccc32)CC1 | inactive | 
CN1[C@@H]2CC[C@H]1CC(O)C2 (stereo not given in full) | inactive | 
Oc1ccc2c3c1O[C@H]1[C@@H](O)C=C[C@H]4[C@@H](C2)NCC[C@@]341 | inactive | 
CC1OC(C)OC(C)O1 (stereo not given) | inactive | 34.1 µM (active)

SMILES | outcome | AC50
Cc1nnc2n1-c1sc(Br)cc1C(c1ccccc1Cl)=NC2 | inactive | 
CC1CCCC1 | inactive | 
BrCC(Br)C1CCC(Br)C(Br)C1 (stereo not given) | inactive | 
Cc1c(N)nc([C@H](CC(N)=O)NC[C@H](N)C(N)=O)nc1C(=O)N[C@H](C(=O)N[C@H](C)[C@@H](O)[C@H](C)C(=O)N[C@H](C(=O)NCCc1nc(-c2nc(C(=O)NCCC[S+](C)C)cs2)cs1)[C@@H](C)O)[C@@H](O[C@@H]1O[C@@H](CO)[C@@H](O)[C@H](O)[C@@H]1O[C@H]1O[C@H](CO)[C@@H](O)[C@H](OC(N)=O)[C@@H]1O)c1cnc[nH]1 |  | 98.3 nM (active) and 922 nM (active)
C=C(Cl)CSC(=S)N(CC)CC | inactive | 
S=C=S | inactive | 
CCCCCCCCCCCOC(=O)c1ccccc1C(=O)OCCCCCCCCCCC | inactive | 
CCCC(=O)Cl | inactive | 
O=C(O)/C=C/C(=O)O | inactive | 
NNC(=O)c1ccccc1 | inactive | 
CCCCN=C=O | inactive | 
O=C(O)CCCO | inactive | 
CCCSc1cc(OC)c(CCN)cc1OC |  | 48 µM (active)
Clc1ccc2ccccc2c1 | inactive | 
OCC(Br)CBr (stereo not given) | inactive | 
Cc1nnc2n1-c1ccc(Cl)cc1C(c1ccccc1)=NC2 | inactive | 
CCOP(=S)(OCC)SCCl | inactive | 
CCOP(=O)(OCC)OP(=O)(OCC)OCC | inactive | 
CN1CCN(C(=O)O[C@H]2c3nccnc3C(=O)N2c2ccc(Cl)cn2)CC1 | inactive | 
